According to PubChem BioAssay (EPA / NIEHS):
Calls of active or inactive are those of the source. How the source made its calls: active means hit-call score of the fitted dose curve at least 0.9, where 1 is the maximum; inactive means score below 0.9.

Key:
[1] = APR_HepG2_CellCycleArrest_24hr: Apredica 24-hour HepG2 Assay for Cell Cycle Arrest (AID 2282905); conditions: imaging, actives raise or lower the signal;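 further: cell cycle arrest scored as ratio of 2N to 4N nuclear DNA content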
Summary of the method: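 HepG2 cells were exposed to compounds at 0.39–200 uM (ten concentrations, duplicate) in 0.5% v/v DMSO for 24 hr. After formaldehyde fixation and Triton permeabilization, Hoechst 33342-stained nuclei were imaged at 20x; DNA content was quantified, with bidirectional fitting against DMSO.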

[2] = APR_HepG2_StressKinase_1hr: Apredica 1-hour HepG2 Assay for Stress Kinase (AID 2282906); conditions: HepG2 stress kinase (phospho-c-Jun) imaging, actives raise or lower the signal
Summary of the method: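 HepG2 cells dosed 0.39-200 uM (0.5% DMSO) for 1 h, then formaldehyde-fixed. Stress kinase read by phospho-c-Jun immunofluorescence using high-content imaging; bidirectional fit vs DMSO.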

[3] = APR_HepG2_NuclearSize_24hr: Apredica 24-hour HepG2 Assay for Nuclear Size (AID 2282907); conditions: high-content imaging, actives raise or lower the signal
Summary of the method: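 HepG2 human liver cells were exposed for 24 hr to compounds at 0.39–200 uM (ten concentrations, duplicate) in 0.5% v/v DMSO. They were then formaldehyde-fixed, Triton-permeabilized and Hoechst 33342-stained, and nuclear diameter was imaged at 20x. Bidirectional fits were made against DMSO.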

[4] = APR_HepG2_CellLoss_24hr: Apredica 24-hour HepG2 Assay for Cell Loss (AID 2282908); conditions: high-content imaging;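 on AC50: fit in both directions so a hit may be cell loss or gain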
Summary of the method: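 Compounds were tested at 0.39–200 uM in duplicate with 0.5% v/v DMSO final. Cells were then fixed in 3.7% formaldehyde, Hoechst 33342 nuclei were imaged at 20x by HCS, and cell number was fitted bidirectionally against DMSO.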

[5] = APR_HepG2_MicrotubuleCSK_24hr: Apredica 24-hour HepG2 Assay for Microtubule CSK Stabilty (AID 2282909); conditions: HepG2 microtubule cytoskeleton imaging, actives raise or lower the signal
Summary of the method: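 HepG2 cells exposed 24 h to compounds at 0.39–200 uM (duplicate, 0.5% v/v DMSO final), then fixed, permeabilized and immunostained for alpha-tubulin with Hoechst 33342. Cytoskeleton imaged at 20x; bidirectional fit versus DMSO baseline.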

[6] = APR_HepG2_MitoMembPot_24hr: Apredica 24-hour HepG2 Assay for Mitochondrial Membrane Potential (AID 2282911); conditions: imaging, actives raise or lower the signal
Summary of the method: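 Mitochondrial dye uptake (MitoTracker Red CMXRos, 250 nM, 30 min pre-fixation) in HepG2 after 24 hr compound exposure, 0.39–200 uM; ArrayScan images at 20x, activity fitted in both directions relative to DMSO.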

[7] = APR_HepG2_MitoMass_24hr: Apredica 24-hour HepG2 Assay for Mitochondrial Mass (AID 2282912); conditions: high-content imaging, actives raise or lower the signal
Summary of the method: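 Human HepG2 liver cells were exposed for 24 hr to compounds at 0.39–200 uM (duplicates, 0.5% v/v DMSO final). They were stained live with 250 nM MitoTracker Red CMXRos for 30 min, fixed in 3.7% formaldehyde, and imaged by HCS fluorescence; signals were fitted bidirectionally against DMSO.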

[8] = APR_HepG2_p53Act_24hr: Apredica 24-hour HepG2 Assay for p53 Activation (AID 2282913); conditions: high-content imaging, actives raise or lower the signal;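 further: p53 protein immunofluorescence averaged per cell in HepG2 with Hoechst nuclei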
Summary of the method: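 Following 24 hr dosing of HepG2 at 0.39–200 uM, the cells undergo formaldehyde fixation, Triton permeabilization and multiplexed antibody labeling that includes p53 (Cy5). Signal from the imaging is referenced to DMSO solvent controls.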

[9] = APR_HepG2_CellCycleArrest_72hr: Apredica 72-hour HepG2 Assay for Cell Cycle Arrest (AID 2282914); conditions: high-content imaging, actives raise or lower the signal
Summary of the method: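 Using multiplexed high-content imaging, HepG2 nuclei stained with Hoechst 33342 (2 ug/mL) were analysed for DNA content after fixation and permeabilization. Treatment lasted 72 hr across 0.39–200 uM in duplicate with final DMSO 0.5% v/v; DMSO served as negative control.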

[10] = APR_HepG2_CellLoss_72hr: Apredica 72-hour HepG2 Assay for Cell Loss (AID 2282915); conditions: high-content imaging
Summary of the method: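 HepG2 cells exposed 72 h to compound at 0.39–200 uM (10 concentrations, duplicate) in 0.5% DMSO. Fixed with 3.7% formaldehyde and Hoechst 33342-stained. Imaged at 20x; nuclear count gives cell number, fitted bidirectionally versus DMSO.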

[11] = APR_HepG2_P-H2AX_72hr: Apredica 72-hour HepG2 Assay for H2AX Phosphorylation (AID 2282916); conditions: imaging, actives raise or lower the signal;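 further: phospho-histone H2A.x immunostain intensity per cell marking DNA damage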
Summary of the method: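 HepG2 human liver cells were exposed for 72 hr to compounds at 0.39–200 uM (10 concentrations, duplicate per plate) in 0.5% v/v DMSO. Fixed, permeabilized cells were immunolabeled for phospho-histone H2A.x with Hoechst 33342 and imaged by HCS fluorescence; bidirectional fit versus DMSO.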

[12] = APR_HepG2_MitoMembPot_72hr: Apredica 72-hour HepG2 Assay for Mitochondrial Membrane Potential (AID 2282917); conditions: imaging, actives raise or lower the signal
Summary of the method: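 HepG2 cells dosed 72 hr with compound at 0.39–200 uM in duplicate, 0.5% v/v DMSO final. Mitochondria stained with 250 nM MitoTracker Red CMXRos for 30 min before formaldehyde fixation, imaged by high-content fluorescence; bidirectional fit versus DMSO.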

[13] = APR_HepG2_MitoticArrest_72hr: Apredica 72-hour HepG2 Assay for Mitotic Arrest (AID 2282918); conditions: high-content imaging, actives raise or lower the signal
Summary of the method: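 Using high-content imaging of fixed HepG2 cells, phospho-histone H3 signal was measured following a 72 hr incubation with ten-point compound dilutions up to 200 uM. DMSO served as the negative control and baseline for bidirectional curve fitting.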

[14] = APR_HepG2_MicrotubuleCSK_72hr: Apredica 72-hour HepG2 Assay for Microtubule CSK Stabilty (AID 2282919); conditions: HepG2 microtubule cytoskeleton, high-content imaging, actives raise or lower the signal
Summary of the method: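 HepG2 cells were exposed 72 hr to compound at 0.39–200 uM in duplicate (0.5% DMSO final), then fixed and permeabilized. Alpha-tubulin immunofluorescence was imaged by high-content microscopy, with bidirectional fitting against DMSO and taxol as positive control.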

[15] = APR_HepG2_P-H2AX_24hr: Apredica 24-hour HepG2 Assay for H2AX Phosphorylation (AID 2282920); conditions: high-content imaging, actives raise or lower the signal
Summary of the method: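 Human HepG2 liver cells, treated 24 hr with test chemicals (0.39–200 uM, final DMSO 0.5% v/v), are fixed and co-stained for phospho-H2A.x and c-Jun with Hoechst. Imaged intensity is fitted in both directions against DMSO controls.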

[16] = APR_HepG2_StressKinase_72hr: Apredica 72-hour HepG2 Assay for Stress Kinase (AID 2282921); conditions: HepG2 stress kinase (phospho-c-Jun) imaging, actives raise or lower the signal
Summary of the method: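 Cells were exposed for 72 h to ten concentrations (0.39–200 uM, duplicate) at 0.5% v/v DMSO final, then fixed with 3.7% formaldehyde, permeabilized and immunostained for phospho-c-Jun (Cy3 secondary) with Hoechst nuclear counterstain.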

[17] = APR_HepG2_StressKinase_24hr: Apredica 24-hour HepG2 Assay for Stress Kinase (AID 2282922); conditions: HepG2 stress kinase (phospho-c-Jun) imaging, actives raise or lower the signal
Summary of the method: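 HepG2 cells exposed 24 h to 0.39–200 uM compound in duplicate (0.5% v/v DMSO final). Cells fixed in 3.7% formaldehyde, permeabilized and immunostained for phospho-c-Jun; read by high-content fluorescence imaging, fitted bidirectionally against DMSO.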

[18] = APR_HepG2_p53Act_72hr: Apredica 72-hour HepG2 Assay for p53 Activation (AID 2282923); conditions: high-content imaging, actives raise or lower the signal;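 further: average cellular p53 protein immunofluorescence intensity in HepG2 cells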
Summary of the method: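 Cells were dosed for 72 hr with compounds at 0.39–200 uM in duplicate (final DMSO 0.5% v/v), then fixed in 3.7% formaldehyde, permeabilized with Triton X-100 and immunostained for p53 (Cy5) with Hoechst 33342 nuclear counterstain.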

[19] = APR_HepG2_MitoMass_72hr: Apredica 72-hour HepG2 Assay for Mitochondrial Mass (AID 2282924); conditions: high-content imaging, actives raise or lower the signal;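 further: MitoTracker Red CMXRos stain intensity per cell imaged as mitochondrial mass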
Summary of the method: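 HepG2 cells dosed 72 hr at 0.39–200 uM (0.5% DMSO), in duplicate. MitoTracker Red CMXRos 250 nM loaded 30 min before formaldehyde fixation; high-content fluorescence imaging, bidirectional fit versus DMSO.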

Measured: AC50

C[C@H]1[C@H](c2ccc(Cl)cc2)SC(=O)N1C(=O)NC1CCCCC1
inactive: [1] | [2] | [3] | [4] | [5] | [6] | [7] | [8] | [9] | [11] | [13] | [15] | [16] | [17] | [18] | [19]
active: [10] 33.5 µM | [12] 100 µM | [14] 44.5 µM

N#CN
inactive: [1] | [2] | [3] | [4] | [5] | [6] | [7] | [9] | [10] | [11] | [12] | [13] | [14] | [15] | [16] | [17] | [19]

COC(=O)c1ccccc1S(=O)(=O)NC(=O)Nc1nc(C)nc(OC)n1
inactive: [1] | [2] | [3] | [4] | [5] | [6] | [7] | [8] | [9] | [10] | [11] | [12] | [13] | [14] | [15] | [16] | [17] | [18] | [19]

CC(C)(C)C(O)/C(=C\c1ccc(Cl)cc1Cl)n1cncn1 (centres undefined)
active: [10] 15.3 µM | [14] 175 µM
inactive: [1] | [2] | [3] | [4] | [5] | [6] | [7] | [8] | [9] | [11] | [12] | [13] | [15] | [16] | [17] | [18] | [19]

CNC(=O)/C=C(\C)OP(=O)(OC)OC
inactive: [1] | [2] | [3] | [4] | [5] | [6] | [7] | [9] | [10] | [11] | [12] | [13] | [14] | [15] | [16] | [17] | [19]

COc1cc(OC)nc(NC(=O)NS(=O)(=O)c2cc(NC=O)ccc2C(=O)N(C)C)n1
inactive: [1] | [2] | [3] | [4] | [5] | [6] | [7] | [8] | [9] | [10] | [11] | [12] | [13] | [14] | [15] | [16] | [17] | [18] | [19]

O=[N+]([O-])/N=C1\NCCN1Cc1ccc(Cl)nc1
inactive: [1] | [2] | [3] | [4] | [5] | [6] | [7] | [9] | [10] | [11] | [12] | [13] | [14] | [15] | [16] | [17] | [19]

CCS(=O)(=O)c1cccnc1S(=O)(=O)NC(=O)Nc1nc(OC)cc(OC)n1
inactive: [1] | [2] | [3] | [4] | [5] | [6] | [7] | [8] | [9] | [10] | [11] | [12] | [13] | [14] | [15] | [16] | [17] | [18] | [19]

C#CCN1C(=O)COc2cc(F)c(N3C(=O)C4=C(CCCC4)C3=O)cc21
inactive: [1] | [2] | [3] | [4] | [5] | [6] | [7] | [9] | [10] | [11] | [12] | [13] | [14] | [15] | [16] | [17] | [19]

N#Cc1c(Cl)c(Cl)c(Cl)c(C#N)c1Cl
active: [2] 1.94 µM | [10] 0.452 µM | [15] 0.322 µM
inactive: [1] | [3] | [4] | [5] | [6] | [7] | [8] | [9] | [11] | [12] | [13] | [14] | [16] | [17] | [18] | [19]

CC(C)N(C(=O)COc1nnc(C(F)(F)F)s1)c1ccc(F)cc1
inactive: [1] | [2] | [3] | [6] | [7] | [8] | [9] | [11] | [12] | [14] | [15] | [17] | [18] | [19]
active: [4] 115 µM | [5] 99.5 µM | [10] 37.6 µM | [13] 169 µM | [16] 113 µM

COc1nn(CSP(=S)(OC)OC)c(=O)s1
inactive: [1] | [2] | [3] | [4] | [5] | [6] | [7] | [8] | [9] | [10] | [11] | [12] | [13] | [14] | [15] | [16] | [17] | [18] | [19]

CC1(C)C(C=C(Cl)Cl)C1C(=O)OC(C#N)c1ccc(F)c(Oc2ccccc2)c1 (centres undefined)
inactive: [1] | [2] | [3] | [4] | [5] | [6] | [7] | [8] | [9] | [10] | [11] | [12] | [13] | [14] | [15] | [16] | [17] | [18] | [19]
